In PubChem BioAssay (EPA / NIEHS):
Several values for one entry are separate records, joined by “and”; a condition that tells them apart may be missing. Equal values may be shown once. A structure can be active in one record and inactive in another. Activity calls are given as the source filed them. How the source made its calls: active means hit-call score of the fitted dose curve at least 0.9, where 1 is the maximum; inactive means score below 0.9.

Assay: ATG_AP_1_CIS: Attagene CIS-FACTORIAL HepG2 Assay for human Activator Protein 1 (AP-1) (AID 2282931)
Conditions: HepG2 Attagene cis-factorial AP-1 reporter mRNA; actives raise or lower the signal
Description: ATG_CIS is a cell-based, multiplexed-readout assay that uses HepG2, a human liver cell line, with measurements taken at 24 hours after chemical dosing in a 24-well plate.ATG_AP_1_CIS is one of 52 assay component(s) measured or calculated from the ATG_CIS assay. It is designed to make measurements of mRNA induction, a form of inducible reporter, as detected with fluorescence intensity signals by Reverse transcription polymerase chain reaction (RT-PCR) and Capillary electrophoresis technology.Data from the assay component ATG_AP_1_CIS was analyzed into 1 assay endpoint. This assay endpoint, ATG_AP_1_CIS, was analyzed with bidirectional fitting relative to DMSO as the negative control and baseline of activity. Using a type of inducible reporter, measures of mRNA for gain or loss-of-signal activity can be used to understand the reporter gene at the transcription factor-level as they relate to the gene FOS and JUN. Furthermore, this assay endpoint can be referred to as a primary readout, because this assay has produced multiple assay endpoints where this one serves a reporter gene function. To generalize the intended target to other relatable targets, this assay endpoint is annotated to the dna binding intended target family, where the subfamily is basic leucine zipper.
Human liver HepG2 cells are transiently transfected with multiple reporter transcription units (MRTUs) in 6-well plates using FuGene 6 reagent (Roche; 3 ml FuGene/1 mg DNA). The MRTU constructs are regulated by a cis-regulating element (promoter). […] A major difference between the CIS and TRANS system is that in CIS activities of endogenous TFs are measured, whereas the TRANS assay evaluates changes in activities of exogenous, chimeric NR-Gal4 proteins. […] At the end of 24 hour incubation, total RNA was isolated using TriZol reagent (Invitrogen). The isolated RNA is then reverse-transcribed using oligo(dT) primer and Mo-MLV reverse transcriptase (Invitrogen) with DNAse I (Ambion) treatment for 30 min. The one-tenth of the produced cDNA was amplified by PCR using Taq DNA polymerase (Invitrogen) and two reporter sequence-specific primers. The PCR products were fluorescently labeled by primer extension with 6-arboxyfluorescein (6-FAM) 5'-labeled reporter sequence-specific primer (2 min at 95 C, 20 s at 68 C and 10 min at 72 C) and these products were digested with 5U of HpaI (New England Biolabs) for 2h at 37 C. The fragments were purified using Qiaquick PCR columns (Qiagen), analyzed on an ABI 3130xL genetic analyzer (Applied Biosystems) with peak positions identified by using a set of X-rhodamine (ROX)-labeled MapMarker1000 molecular weight standards (BioVentures). The raw capillary electrophoresis data was processed using Attagraph software (Attagene).

Row | SMILES | outcome | AC50
1 | C=CC(N)=O | inactive | –
2 | CCNc1nc(NC(C)C)nc(SC)n1 | inactive | –
3 | C1CC2OC2CC1C1CO1 (stereo not given) | inactive | –
4 | CC(C)C(=O)OCC(C)(C)C(OC(=O)C(C)C)C(C)C (stereo not given) | inactive | –
5 | Cc1ccccc1O | – | 140 µM (active)
6 | C[C@]12CCC(=O)C=C1CC[C@@H]1[C@@H]2CC[C@@]2(C)[C@H]1CC[C@]2(C)O | inactive | 114 µM (active)
7 | c1ccc(-c2ccccc2)cc1 | inactive | –
8 | Cc1cc(O)ccc1Cl | inactive | –
9 | ClC1=C(Cl)[C@]2(Cl)[C@@H]3[C@@H]4C[C@@H]([C@H]5O[C@@H]45)[C@@H]3[C@@]1(Cl)C2(Cl)Cl | inactive | –
10 | C=CC(=O)NCNC(=O)C=C | inactive | –
11 | CCCCCCCCCc1ccc(O)cc1 | inactive | 178 µM (active)
12 | O=NN(c1ccccc1)c1ccccc1 | – | 118 µM (active)
13 | Nc1ccc(-c2ccc(N)cc2)cc1 | inactive | –
14 | CCOCCOC(C)=O | inactive | –
15 | CN(C)c1nc(=O)n(C2CCCCC2)c(=O)n1C | inactive | –
16 | Oc1c(Cl)c(Cl)c(Cl)c(Cl)c1Cl | inactive | 13.7 µM (active) and 3.6 µM (active)
17 | Cc1cccc([N+](=O)[O-])c1 | inactive | –
18 | CCCCCCCCOC(=O)c1ccccc1C(=O)OCCCCCCCC | inactive | –

Row | SMILES | outcome | AC50
19 | CCOC(=O)C(O)(c1ccc(Cl)cc1)c1ccc(Cl)cc1 | inactive | –
20 | Cc1cccc(C)c1N | inactive | –
21 | Oc1ccc(C(c2ccc(O)cc2)(C(F)(F)F)C(F)(F)F)cc1 | – | 11.1 µM (active) [middle of 4 runs]
22 | Nn1cnnc1 | inactive | –
23 | O=C(O)C(F)(F)C(F)(F)C(F)(F)C(F)(F)C(F)(F)C(F)(F)C(F)(F)C(F)(F)C(F)(F)F | inactive | 59 µM (active) and 12.1 µM (active)
24 | Cc1ccccc1CO[C@@H]1C[C@@]2(C(C)C)CC[C@]1(C)O2 | inactive | –
25 | CN(C)CCO | inactive | –
26 | CCSC(=O)N(CC)C1CCCCC1 | inactive | –
27 | Clc1ccc(C(Cl)(Cl)Cl)cc1 | inactive | –
28 | O=C(O)C(F)(F)C(F)(F)C(F)(F)C(F)(F)C(F)(F)F | inactive | –
29 | CC(C)(O)C(=O)Nc1ccc([N+](=O)[O-])c(C(F)(F)F)c1 | inactive | –
30 | NS(=O)(=O)C(F)(F)C(F)(F)C(F)(F)C(F)(F)C(F)(F)C(F)(F)C(F)(F)C(F)(F)F | – | 29.9 µM (active) and 262 µM (active) and 17 µM (active)
31 | ClC(Cl)=C(c1ccc(Cl)cc1)c1ccc(Cl)cc1 | – | 100 µM (active) and 64.2 µM (active) and 73.8 µM (active)
32 | O=C(NC(=O)c1c(F)cccc1F)Nc1cc(Cl)c(OC(F)(F)C(F)F)c(Cl)c1 | inactive | –
33 | Cc1cc(-c2ccc(N)c(C)c2)ccc1N | inactive | –
34 | Cc1ccc(O)c(C)c1 | inactive | –
35 | CO/C=C(/C(=O)OC)c1ccccc1COc1cccc(C(F)(F)F)n1 | inactive | –
36 | Oc1ccc(Cl)cc1Cl | inactive | –
